± gives the standard deviation of the averaged measurements. About 6,200 targets were measured; listed, in parts, are those with the largest changes and a random draw of the rest.
Experiments:
Assay in all cases: NP40-soluble protein abundance relative to vehicle (solubility fold change) (ratio); higher = more soluble protein in presence of AMP-PNP
[1] = target: A0A024R216|Q9Y3E1 (UniProt Q9Y3E1)
Summary of the method: (§1)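 Across three independent experiments, values are fold changes against the detergent-processed vehicle for each replicate, based on vsn-normalised intensities. The samples were Jurkat crude lysate treated with eight concentrations (0.1 to 10 mM) for 10 min at room temperature and then 3 min at 37 °C. Lysate was solubilised with 0.8% NP40 and benzonase, ultracentrifuged, and the supernatant analysed by TMT-labelled LC-MS/MS.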

[2] = target: A0A024RAC6 (UniProt Q14241)
Summary of the method: as §1

[3] = target: A0A075B738|P16284|P16284-6 (UniProt P16284)
Summary of the method: as §1

[4] = target: T1, A0A087WUL0|Q3LXA3 (UniProt Q3LXA3)
T1 sequence (whole entry): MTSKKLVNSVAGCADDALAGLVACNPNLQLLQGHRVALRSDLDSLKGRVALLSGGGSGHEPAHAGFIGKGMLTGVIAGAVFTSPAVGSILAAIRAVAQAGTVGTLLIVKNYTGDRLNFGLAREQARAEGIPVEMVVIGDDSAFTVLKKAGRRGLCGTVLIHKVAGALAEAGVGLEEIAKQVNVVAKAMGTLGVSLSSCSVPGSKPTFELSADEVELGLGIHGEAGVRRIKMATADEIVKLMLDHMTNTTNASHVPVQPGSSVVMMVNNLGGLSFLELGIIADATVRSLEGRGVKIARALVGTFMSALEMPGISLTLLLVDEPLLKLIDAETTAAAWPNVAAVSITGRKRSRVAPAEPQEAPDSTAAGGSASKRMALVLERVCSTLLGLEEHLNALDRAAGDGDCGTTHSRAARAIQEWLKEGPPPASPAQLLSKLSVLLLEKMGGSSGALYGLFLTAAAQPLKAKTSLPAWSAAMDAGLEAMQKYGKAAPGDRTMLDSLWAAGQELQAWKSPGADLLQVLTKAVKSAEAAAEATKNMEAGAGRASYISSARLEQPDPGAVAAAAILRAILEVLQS
Summary of the method: as §1

[5] = target: T2, A0A087WUT6|O60841 (UniProt O60841)
T2 sequence (whole entry): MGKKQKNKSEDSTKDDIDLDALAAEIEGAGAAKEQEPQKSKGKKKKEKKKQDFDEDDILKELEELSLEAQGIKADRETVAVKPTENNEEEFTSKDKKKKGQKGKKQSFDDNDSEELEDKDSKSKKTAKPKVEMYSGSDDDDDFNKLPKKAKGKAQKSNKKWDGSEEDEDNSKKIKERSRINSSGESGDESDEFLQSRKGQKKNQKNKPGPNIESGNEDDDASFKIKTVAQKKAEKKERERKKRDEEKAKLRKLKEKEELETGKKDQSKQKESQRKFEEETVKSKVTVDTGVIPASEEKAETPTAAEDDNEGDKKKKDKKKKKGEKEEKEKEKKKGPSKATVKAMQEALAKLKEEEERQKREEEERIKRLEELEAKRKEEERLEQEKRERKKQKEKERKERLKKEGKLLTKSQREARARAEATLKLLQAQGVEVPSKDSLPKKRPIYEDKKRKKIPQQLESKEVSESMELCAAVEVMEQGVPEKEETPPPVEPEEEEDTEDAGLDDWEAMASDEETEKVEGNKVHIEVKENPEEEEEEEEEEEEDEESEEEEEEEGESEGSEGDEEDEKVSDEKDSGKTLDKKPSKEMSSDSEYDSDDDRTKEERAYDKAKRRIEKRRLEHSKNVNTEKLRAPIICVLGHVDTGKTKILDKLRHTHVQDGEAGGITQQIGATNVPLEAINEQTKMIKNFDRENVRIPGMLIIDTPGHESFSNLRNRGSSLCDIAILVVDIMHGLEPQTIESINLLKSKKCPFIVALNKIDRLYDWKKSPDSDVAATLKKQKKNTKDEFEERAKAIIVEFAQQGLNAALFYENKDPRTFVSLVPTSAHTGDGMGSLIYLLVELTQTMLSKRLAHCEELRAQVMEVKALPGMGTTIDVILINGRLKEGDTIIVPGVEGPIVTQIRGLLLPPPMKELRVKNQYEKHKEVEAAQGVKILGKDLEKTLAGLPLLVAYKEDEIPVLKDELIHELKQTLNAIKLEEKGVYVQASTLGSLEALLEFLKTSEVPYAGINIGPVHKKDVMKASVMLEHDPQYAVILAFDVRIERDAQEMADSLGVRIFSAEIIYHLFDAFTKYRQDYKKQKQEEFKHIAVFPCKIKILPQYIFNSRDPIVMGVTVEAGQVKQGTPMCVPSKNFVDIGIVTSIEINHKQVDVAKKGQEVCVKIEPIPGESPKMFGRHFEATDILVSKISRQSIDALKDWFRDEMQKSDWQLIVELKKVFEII
Summary of the method: as §1

A0A024RAC6, sequence (Q14241 whole entry): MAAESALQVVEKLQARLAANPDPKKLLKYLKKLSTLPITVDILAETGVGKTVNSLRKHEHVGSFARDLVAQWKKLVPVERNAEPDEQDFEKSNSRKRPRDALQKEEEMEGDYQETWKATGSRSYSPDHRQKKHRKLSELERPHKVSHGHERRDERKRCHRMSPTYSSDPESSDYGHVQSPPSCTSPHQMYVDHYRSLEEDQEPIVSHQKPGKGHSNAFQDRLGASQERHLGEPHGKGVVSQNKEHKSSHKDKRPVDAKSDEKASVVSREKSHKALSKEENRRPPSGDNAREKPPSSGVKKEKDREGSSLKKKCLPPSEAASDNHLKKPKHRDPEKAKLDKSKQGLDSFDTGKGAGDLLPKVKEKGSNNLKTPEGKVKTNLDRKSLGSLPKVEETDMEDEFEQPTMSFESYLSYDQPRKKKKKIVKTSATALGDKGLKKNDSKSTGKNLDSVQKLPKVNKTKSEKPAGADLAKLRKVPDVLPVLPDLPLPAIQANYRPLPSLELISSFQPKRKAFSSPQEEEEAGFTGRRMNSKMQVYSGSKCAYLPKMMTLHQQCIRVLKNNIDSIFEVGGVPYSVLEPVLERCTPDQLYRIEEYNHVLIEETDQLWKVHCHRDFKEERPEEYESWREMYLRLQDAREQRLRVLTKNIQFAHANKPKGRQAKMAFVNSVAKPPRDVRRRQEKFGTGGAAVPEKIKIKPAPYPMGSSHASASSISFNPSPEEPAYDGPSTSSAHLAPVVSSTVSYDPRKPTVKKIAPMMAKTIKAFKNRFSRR
A0A024R216|Q9Y3E1, sequence (Q9Y3E1 whole entry, one chain of several): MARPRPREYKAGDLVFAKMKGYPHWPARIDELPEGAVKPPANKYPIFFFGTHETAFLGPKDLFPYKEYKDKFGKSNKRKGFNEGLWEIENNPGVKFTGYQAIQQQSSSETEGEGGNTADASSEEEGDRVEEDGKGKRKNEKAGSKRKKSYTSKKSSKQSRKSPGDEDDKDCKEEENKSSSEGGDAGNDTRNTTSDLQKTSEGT

`Nc1ncnc2c1ncn2[C@@H]1O[C@H](COP(=O)(O)OP(=O)(O)NP(=O)(O)O)[C@@H](O)[C@H]1O` [adenylyl imidodiphosphate] gave an NP40-soluble protein abundance ([1]; concentration: 1mM) of 1 ± 0.031, an NP40-soluble protein abundance ([1]; concentration: 2mM) of 1.1 ± 0.17 and an NP40-soluble protein abundance ([1]; concentration: 4mM) of 1.05 ± 0.074. It also gave an NP40-soluble protein abundance ([1]; concentration: 6mM) of 1.16 ± 0.074, an NP40-soluble protein abundance ([1]; concentration: 8mM) of 1.11 ± 0.06 and an NP40-soluble protein abundance ([1]; concentration: 10mM) of 1.17 ± 0.14. It also gave an NP40-soluble protein abundance ([2]; concentration: 1mM) of 1.05 ± 0.014, an NP40-soluble protein abundance ([2]; concentration: 2mM) of 1.13 ± 0.076 and an NP40-soluble protein abundance ([2]; concentration: 4mM) of 1.06 ± 0.029. The NP40-soluble protein abundance ([2]; concentration: 6mM) was 1.08 ± 0.044, the NP40-soluble protein abundance ([2]; concentration: 8mM) was 1.06 ± 0.022 and the NP40-soluble protein abundance ([2]; concentration: 10mM) was 1.09 ± 0.019. For the same compound, the NP40-soluble protein abundance ([3]; concentration: 1mM) was 1.02 ± 0.027, the NP40-soluble protein abundance ([3]; concentration: 2mM) was 1.08 ± 0.095 and the NP40-soluble protein abundance ([3]; concentration: 4mM) was 1.01 ± 0.033. It also gave an NP40-soluble protein abundance ([3]; concentration: 6mM) of 0.995 ± 0.011, an NP40-soluble protein abundance ([3]; concentration: 8mM) of 0.98 ± 0.013 and an NP40-soluble protein abundance ([3]; concentration: 10mM) of 0.994 ± 0.032. The NP40-soluble protein abundance ([4]; concentration: 1mM) was 1.02 ± 0.024, the NP40-soluble protein abundance ([4]; concentration: 2mM) was 1.05 ± 0.05 and the NP40-soluble protein abundance ([4]; concentration: 4mM) was 1.03 ± 0.054. It also gave an NP40-soluble protein abundance ([4]; concentration: 6mM) of 0.997 ± 0.01, an NP40-soluble protein abundance ([4]; concentration: 8mM) of 0.963 ± 0.027 and an NP40-soluble protein abundance ([4]; concentration: 10mM) of 1.02 ± 0.036. The NP40-soluble protein abundance ([5]; concentration: 1mM) was 1.05 ± 0.012, the NP40-soluble protein abundance ([5]; concentration: 2mM) was 1.02 ± 0.018 and the NP40-soluble protein abundance ([5]; concentration: 4mM) was 1.02 ± 0.017.

From the supplement of paper PMC6411743
